Records with an inconclusive call do not appear. Calls of active or inactive are those of the source. How the source made its calls, unless noted: active means hit-call score of the fitted dose curve at least 0.9, where 1 is the maximum; inactive means score below 0.9.

Assay [1] in a line: ATG_TAL_CIS: Attagene CIS-FACTORIAL HepG2 Assay for human TAL Basal Promoter (AID 2282966).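 Further: background control endpoint measuring basal TAL promoter reporter mRNA not a specific factor.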 The note with it: HepG2 Attagene cis-factorial TAL promoter reporter; actives raise or lower the signal. The procedure, abridged:
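HepG2 cells were transiently transfected with promoter-driven multiplexed reporter units and dosed for 24 h. Reporter mRNA was measured by RT-PCR with capillary electrophoresis fluorescence; bidirectional fits used DMSO as baseline, serving as a background control.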

Assay [2] in a line: ATG_TGFb_CIS: Attagene CIS-FACTORIAL HepG2 Assay for human Transforming Growth Factor (TGF) (AID 2282967). The note with it: HepG2 Attagene CIS TGFb reporter, mRNA transcription; actives raise or lower the signal. The essentials:
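HepG2 cells transiently transfected with cis-promoter-driven multiplexed reporter units; 24 h compound exposure. Reporter mRNA measured by RT-PCR, 6-FAM labeling, HpaI digestion and capillary electrophoresis; bidirectional fit versus DMSO baseline.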

In assay [3] the target is X-box-binding protein 1 (Homo sapiens) (UniProt P17861). Put plainly: ATG_Xbp1_CIS: Attagene CIS-FACTORIAL HepG2 Assay for human X-box Binding Protein 1 (XBP1) (AID 2282972). The note with it: HepG2 XBP1 cis-element reporter, Attagene multiplex; actives raise or lower the signal. The procedure, abridged: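 HepG2 cells transiently transfected with cis-regulated multiple reporter transcription units; endogenous transcription factor activity measured 24 hours after chemical dosing. Reporter mRNA quantified by RT-PCR, 6-FAM primer extension, HpaI digestion and capillary electrophoresis; bidirectional fitting versus DMSO.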
X-box-binding protein 1 (Homo sapiens), sequence (P17861 whole entry, looked up): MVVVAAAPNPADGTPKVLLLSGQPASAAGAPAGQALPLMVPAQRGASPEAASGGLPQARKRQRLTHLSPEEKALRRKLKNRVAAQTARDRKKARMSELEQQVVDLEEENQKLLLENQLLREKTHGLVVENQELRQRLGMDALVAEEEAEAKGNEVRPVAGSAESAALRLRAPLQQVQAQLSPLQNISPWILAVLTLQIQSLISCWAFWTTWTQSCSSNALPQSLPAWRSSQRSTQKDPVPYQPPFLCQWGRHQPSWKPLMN

Assay [4] is described as follows: ATG_M_19_TRANS: Attagene TRANS-FACTORIAL HepG2 Assay for M19 Transcription Factor (Internal Marker) (AID 2282974; active means hit-call score of the fitted dose curve at least 0.9, where 1 is the maximum). The note with it: HepG2 Attagene TRANS-FACTORIAL M19 internal marker reporter. The procedure, abridged:
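Transfected HepG2 (GAL4-UAS MRTUs), 24 h compound, TriZol RNA, DNase-treated RT, reporter PCR, FAM label, HpaI digest, CE fluorescence; gain vs DMSO.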

Assay [5] is described as follows: ATG_GAL4_TRANS: Attagene TRANS-FACTORIAL HepG2 Assay for GAL4 (Internal Marker) (AID 2282976; active means hit-call score of the fitted dose curve at least 0.9, where 1 is the maximum). The note with it: HepG2 Attagene TRANS GAL4 internal marker reporter. The procedure, abridged: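 HepG2 cells transiently transfected with multiplexed GAL4-UAS reporter constructs were dosed for 24 h. Reporter mRNA was measured by RT-PCR, 6-FAM primer extension, HpaI digestion and capillary electrophoresis, and gain of signal was fitted relative to DMSO.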

Assay [6] concerns the target Hepatocyte nuclear factor 4-alpha (Homo sapiens) (UniProt P41235). Nature of the assay: ATG_HNF4a_TRANS: Attagene TRANS-FACTORIAL HepG2 Assay for human Hepatocyte Nuclear Factor 4 alpha (HNF4a) (AID 2282982; active means hit-call score of the fitted dose curve at least 0.9, where 1 is the maximum). The note with it: HepG2 HNF4a transactivation reporter, mRNA readout. The procedure, abridged: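 HepG2 cells transiently transfected with multiplexed GAL4-UAS reporter units responsive to chimeric NR-GAL4 proteins; compound exposure 24 h. Reporter mRNA quantified by RT-PCR, 6-FAM labelling, HpaI digestion and capillary electrophoresis; gain of signal versus DMSO baseline.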

The nature of assay [7]: ATG_M_32_TRANS: Attagene TRANS-FACTORIAL HepG2 Assay for M32 Transcription Factor (Internal Marker) (AID 2282984; active means hit-call score of the fitted dose curve at least 0.9, where 1 is the maximum). Particulars: HepG2 Attagene TRANS M32 internal marker reporter. The procedure, abridged: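 HepG2 cells transiently transfected with multiple GAL4-UAS reporter transcription units, dosed for 24 hours; reporter mRNA quantified by RT-PCR, 6-FAM primer extension, HpaI digestion and capillary electrophoresis. Gain-of-signal fitted versus DMSO baseline; internal background-control marker.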

Assay [8] has as its target Nuclear receptor subfamily 4 group A member 2 (Homo sapiens) (UniProt P43354). Put plainly: ATG_NURR1_TRANS: Attagene TRANS-FACTORIAL HepG2 Assay for human Nuclear Receptor Related Protein 1 (NURR1) (AID 2282985; active means hit-call score of the fitted dose curve at least 0.9, where 1 is the maximum). Particulars: HepG2 Attagene TRANS reporter, mRNA readout. The essentials: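 HepG2 cells transiently transfected with GAL4-UAS reporter units and chimeric NR-Gal4 constructs; chemical exposure 24 h. Reporter mRNA quantified by RT-PCR, fluorescent labelling and capillary electrophoresis; gain of signal fitted relative to DMSO baseline.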

Assay [9] addresses Transcriptional activator Myb (Homo sapiens) (UniProt P10242). Nature of the assay: ATG_Myb_CIS: Attagene CIS-FACTORIAL HepG2 Assay for human Myeloblastosis (Myb) Proto-Oncogene Transcription Factor (AID 2282986). Particulars: HepG2 Attagene CIS-FACTORIAL Myb reporter transcription; actives raise or lower the signal. The essentials: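 After 24 h of compound dosing, total RNA from transfected HepG2 cells is reverse-transcribed and the reporter sequences amplified, labeled and separated by capillary electrophoresis. Values come from bidirectional fitting against DMSO.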

For assay [10], the target named is Nuclear respiratory factor 1 (Homo sapiens) (UniProt Q16656). Put plainly: ATG_NRF1_CIS: Attagene CIS-FACTORIAL HepG2 Assay for human Nuclear Respiratory Factor 1 (NRF1) Orphan Gene (AID 2282987). Particulars: HepG2 NRF1 cis-element reporter, Attagene multiplex; actives raise or lower the signal. The procedure, abridged:
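Measured: fluorescent reporter-specific RT-PCR products from transfected HepG2 cells, separated by capillary electrophoresis. Exposure lasted 24 h. Analysis used bidirectional curve fitting with DMSO as negative control.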

Assay [11] can be described thus: ATG_NFI_CIS: Attagene CIS-FACTORIAL HepG2 Assay for human Nuclear Factor I (NFI) (AID 2282989). The note with it: HepG2 cis-regulatory reporter, NFI response element transcription; actives raise or lower the signal. The essentials:
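HepG2 cells transiently transfected with cis-element-driven multiplexed reporter transcription units, dosed for 24 h. Reporter mRNA quantified by RT-PCR, fluorescent labelling, HpaI digestion and capillary electrophoresis; bidirectional fit versus DMSO baseline.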

The target of assay [12] is Estrogen receptor (Homo sapiens) (UniProt P03372). Put plainly: ATG_ERa_TRANS: Attagene TRANS-FACTORIAL HepG2 Assay for human Estrogen Receptor alpha (ERa) (AID 2282970; active means hit-call score of the fitted dose curve at least 0.9, where 1 is the maximum). The note with it: HepG2 Attagene TRANS ERa GAL4 reporter, mRNA. The essentials:
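HepG2 cells transiently transfected with multiplexed GAL4-UAS reporter units; ERa activity read via exogenous chimeric NR-Gal4 protein. After 24 hour compound exposure, reporter mRNA measured by RT-PCR with 6-FAM labelling and capillary electrophoresis; gain-of-signal fitted relative to DMSO.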

For assay [13], the target named is Bile acid receptor (Homo sapiens) (UniProt Q96RI1). Put plainly: ATG_FXR_TRANS: Attagene TRANS-FACTORIAL HepG2 Assay for Farnesoid X Receptor (FXR) (AID 2282979; active means hit-call score of the fitted dose curve at least 0.9, where 1 is the maximum;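 further: hits raise reporter mRNA above DMSO so AC50 marks FXR activation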). Particulars: HepG2 Attagene TRANS FXR-GAL4 reporter transcription. The essentials: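 HepG2 cells transiently transfected with reporter constructs in which a chimeric FXR-GAL4 protein drives a GAL4-UAS reporter; 24 h compound exposure. Reporter mRNA measured by RT-PCR, FAM labelling, HpaI digestion and capillary electrophoresis; gain-of-signal versus DMSO.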
Bile acid receptor (Homo sapiens), sequence (Q96RI1 whole entry, looked up, the tested form may be a part): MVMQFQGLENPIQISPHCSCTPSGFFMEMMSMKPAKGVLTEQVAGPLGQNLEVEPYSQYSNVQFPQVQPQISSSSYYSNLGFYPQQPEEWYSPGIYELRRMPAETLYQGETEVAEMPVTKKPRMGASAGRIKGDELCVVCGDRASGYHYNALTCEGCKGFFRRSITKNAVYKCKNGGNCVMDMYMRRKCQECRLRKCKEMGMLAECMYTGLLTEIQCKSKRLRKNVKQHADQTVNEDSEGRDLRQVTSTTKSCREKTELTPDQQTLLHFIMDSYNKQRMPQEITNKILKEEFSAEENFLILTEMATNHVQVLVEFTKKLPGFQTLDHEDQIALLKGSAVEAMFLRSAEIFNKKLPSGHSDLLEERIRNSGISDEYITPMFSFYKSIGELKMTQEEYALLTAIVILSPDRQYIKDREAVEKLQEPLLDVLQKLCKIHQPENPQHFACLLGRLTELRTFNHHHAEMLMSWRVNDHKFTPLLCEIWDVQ

Assay [14] addresses Oxysterols receptor LXR-alpha (Homo sapiens) (UniProt Q13133). Nature of the assay: ATG_LXRa_TRANS: Attagene TRANS-FACTORIAL HepG2 Assay for human Liver X Receptor alpha (LXRa) (AID 2282980; active means hit-call score of the fitted dose curve at least 0.9, where 1 is the maximum). The note with it: HepG2 Attagene TRANS reporter, LXRa transactivation. The procedure, abridged: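 HepG2 cells were transiently transfected with multiplexed reporter units driven by chimeric LXRa–GAL4 fusion proteins, then dosed for 24 h. Reporter mRNA was quantified by RT-PCR, fluorescent labelling and capillary electrophoresis; gain of signal fitted against DMSO baseline.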

The nature of assay [15]: ATG_M_06_TRANS: Attagene TRANS-FACTORIAL HepG2 Assay for M06 Transcription Factor (Internal Marker) (AID 2282983; active means hit-call score of the fitted dose curve at least 0.9, where 1 is the maximum;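 further: reporter transcript level by RT-PCR then capillary electrophoresis fluorescence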). Particulars: HepG2 Attagene TRANS M06 internal marker reporter. The essentials:
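HepG2 cells transiently transfected with multiplexed GAL4-UAS reporter transcription units; after 24 h compound exposure, reporter mRNA measured by RT-PCR, FAM-labelled primer extension, HpaI digestion and capillary electrophoresis. Gain-of-signal fitted versus DMSO baseline; background control readout.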

The nature of assay [16]: ATG_VDRE_CIS: Attagene CIS-FACTORIAL HepG2 Assay for human Vitamin D Receptor Element (VDRE) (AID 2282968). Particulars: HepG2 VDRE cis-reporter transcription, actives raise or lower the signal. The essentials: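 HepG2 cells transiently transfected with cis-element reporter units, dosed 24 h; reporter mRNA measured by RT-PCR, 6-FAM labeling, HpaI digestion and capillary electrophoresis. Activity fitted bidirectionally against DMSO baseline.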

The target of assay [17] is Glucocorticoid receptor (Homo sapiens) (UniProt P04150). Nature of the assay: ATG_GR_TRANS: Attagene TRANS-FACTORIAL HepG2 Assay for human Glucocorticoid Receptor (GR) (AID 2282978; active means hit-call score of the fitted dose curve at least 0.9, where 1 is the maximum;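 further: activators score as hits since higher reporter transcript over DMSO is fitted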). Particulars: HepG2 Attagene TRANS GR reporter, mRNA transcription. The procedure, abridged:
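After 24 h incubation with test chemical, transfected HepG2 cells were lysed for RNA; reporter cDNA was amplified, FAM-labelled, HpaI-digested and sized on a capillary analyser. Signal gain relative to DMSO was scored.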

Estrogen receptor (Homo sapiens), sequence (P03372 whole entry, looked up, the tested form may be a part): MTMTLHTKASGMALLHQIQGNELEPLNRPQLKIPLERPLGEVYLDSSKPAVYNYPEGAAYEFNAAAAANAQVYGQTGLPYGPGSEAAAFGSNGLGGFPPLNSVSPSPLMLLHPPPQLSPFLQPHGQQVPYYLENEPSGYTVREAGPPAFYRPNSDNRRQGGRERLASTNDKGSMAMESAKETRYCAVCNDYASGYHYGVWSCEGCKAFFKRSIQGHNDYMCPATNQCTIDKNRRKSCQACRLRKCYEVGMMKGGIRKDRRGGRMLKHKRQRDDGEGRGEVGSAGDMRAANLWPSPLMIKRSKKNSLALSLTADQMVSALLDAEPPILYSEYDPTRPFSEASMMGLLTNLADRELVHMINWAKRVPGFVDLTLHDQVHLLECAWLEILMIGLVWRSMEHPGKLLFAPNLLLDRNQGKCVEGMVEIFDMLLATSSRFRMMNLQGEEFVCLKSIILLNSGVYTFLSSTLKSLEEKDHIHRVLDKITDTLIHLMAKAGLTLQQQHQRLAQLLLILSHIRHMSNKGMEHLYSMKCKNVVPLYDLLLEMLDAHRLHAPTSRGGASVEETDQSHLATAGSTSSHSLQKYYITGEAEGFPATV
Hepatocyte nuclear factor 4-alpha (Homo sapiens), sequence (P41235 whole entry, looked up, the tested form may be a part): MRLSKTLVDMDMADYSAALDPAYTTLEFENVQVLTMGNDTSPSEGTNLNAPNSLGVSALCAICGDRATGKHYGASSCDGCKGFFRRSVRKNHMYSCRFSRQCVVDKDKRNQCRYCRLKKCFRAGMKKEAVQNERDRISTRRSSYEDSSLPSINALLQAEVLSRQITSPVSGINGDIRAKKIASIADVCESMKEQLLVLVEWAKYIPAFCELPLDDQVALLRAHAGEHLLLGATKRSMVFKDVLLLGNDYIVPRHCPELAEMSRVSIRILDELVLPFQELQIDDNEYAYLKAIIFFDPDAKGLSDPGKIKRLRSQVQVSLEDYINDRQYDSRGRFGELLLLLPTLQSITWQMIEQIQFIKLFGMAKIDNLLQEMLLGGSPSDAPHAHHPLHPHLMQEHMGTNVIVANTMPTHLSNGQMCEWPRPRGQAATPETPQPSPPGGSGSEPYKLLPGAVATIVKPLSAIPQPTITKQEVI
Nuclear respiratory factor 1 (Homo sapiens), sequence (Q16656 whole entry, looked up): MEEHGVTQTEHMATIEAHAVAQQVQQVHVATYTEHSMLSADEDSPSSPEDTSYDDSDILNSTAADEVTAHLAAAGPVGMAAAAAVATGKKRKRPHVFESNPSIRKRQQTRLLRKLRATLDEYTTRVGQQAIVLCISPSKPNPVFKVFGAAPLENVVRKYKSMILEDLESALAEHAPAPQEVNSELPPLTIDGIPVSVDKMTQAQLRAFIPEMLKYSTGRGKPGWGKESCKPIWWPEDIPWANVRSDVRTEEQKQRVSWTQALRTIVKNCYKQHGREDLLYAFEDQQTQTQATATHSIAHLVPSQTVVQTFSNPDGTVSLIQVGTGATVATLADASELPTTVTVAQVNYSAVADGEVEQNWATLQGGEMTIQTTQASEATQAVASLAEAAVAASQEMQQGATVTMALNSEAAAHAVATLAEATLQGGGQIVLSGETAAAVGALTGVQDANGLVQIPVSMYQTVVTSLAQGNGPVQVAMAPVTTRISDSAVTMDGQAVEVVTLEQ
Nuclear receptor subfamily 4 group A member 2 (Homo sapiens), sequence (P43354 whole entry, looked up, the tested form may be a part): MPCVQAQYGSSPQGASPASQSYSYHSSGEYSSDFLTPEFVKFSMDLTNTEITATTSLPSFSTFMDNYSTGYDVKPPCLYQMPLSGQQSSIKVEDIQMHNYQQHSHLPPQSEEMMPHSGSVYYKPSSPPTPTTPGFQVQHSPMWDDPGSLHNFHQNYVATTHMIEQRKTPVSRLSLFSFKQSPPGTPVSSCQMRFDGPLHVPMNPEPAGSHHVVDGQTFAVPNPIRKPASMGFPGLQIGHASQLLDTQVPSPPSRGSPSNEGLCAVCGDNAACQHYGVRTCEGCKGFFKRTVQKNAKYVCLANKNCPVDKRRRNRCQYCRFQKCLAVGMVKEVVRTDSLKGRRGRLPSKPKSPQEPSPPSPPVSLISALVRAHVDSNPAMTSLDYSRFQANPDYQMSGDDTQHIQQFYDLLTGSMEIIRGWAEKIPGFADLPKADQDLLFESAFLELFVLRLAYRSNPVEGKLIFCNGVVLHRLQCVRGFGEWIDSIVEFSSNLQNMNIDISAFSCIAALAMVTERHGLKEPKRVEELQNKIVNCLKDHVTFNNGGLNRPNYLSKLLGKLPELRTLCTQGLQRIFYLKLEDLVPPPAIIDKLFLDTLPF
Transcriptional activator Myb (Homo sapiens), sequence (P10242 whole entry, looked up): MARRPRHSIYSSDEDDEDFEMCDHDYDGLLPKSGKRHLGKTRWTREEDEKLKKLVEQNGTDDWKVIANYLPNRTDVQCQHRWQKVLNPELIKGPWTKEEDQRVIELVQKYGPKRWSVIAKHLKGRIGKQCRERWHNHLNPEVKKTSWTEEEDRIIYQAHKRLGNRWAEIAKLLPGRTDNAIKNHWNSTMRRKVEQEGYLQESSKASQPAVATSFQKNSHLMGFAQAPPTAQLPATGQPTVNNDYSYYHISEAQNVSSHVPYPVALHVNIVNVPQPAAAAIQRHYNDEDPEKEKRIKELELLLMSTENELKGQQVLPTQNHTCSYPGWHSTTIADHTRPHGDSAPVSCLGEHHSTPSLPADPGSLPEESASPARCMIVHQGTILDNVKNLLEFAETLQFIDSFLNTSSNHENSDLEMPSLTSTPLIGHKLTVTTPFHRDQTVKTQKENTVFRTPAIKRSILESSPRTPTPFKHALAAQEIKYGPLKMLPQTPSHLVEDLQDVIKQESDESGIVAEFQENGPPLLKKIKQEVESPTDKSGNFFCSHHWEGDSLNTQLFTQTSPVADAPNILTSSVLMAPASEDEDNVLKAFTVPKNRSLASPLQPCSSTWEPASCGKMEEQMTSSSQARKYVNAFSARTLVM
Oxysterols receptor LXR-alpha (Homo sapiens), sequence (Q13133 whole entry, looked up, the tested form may be a part): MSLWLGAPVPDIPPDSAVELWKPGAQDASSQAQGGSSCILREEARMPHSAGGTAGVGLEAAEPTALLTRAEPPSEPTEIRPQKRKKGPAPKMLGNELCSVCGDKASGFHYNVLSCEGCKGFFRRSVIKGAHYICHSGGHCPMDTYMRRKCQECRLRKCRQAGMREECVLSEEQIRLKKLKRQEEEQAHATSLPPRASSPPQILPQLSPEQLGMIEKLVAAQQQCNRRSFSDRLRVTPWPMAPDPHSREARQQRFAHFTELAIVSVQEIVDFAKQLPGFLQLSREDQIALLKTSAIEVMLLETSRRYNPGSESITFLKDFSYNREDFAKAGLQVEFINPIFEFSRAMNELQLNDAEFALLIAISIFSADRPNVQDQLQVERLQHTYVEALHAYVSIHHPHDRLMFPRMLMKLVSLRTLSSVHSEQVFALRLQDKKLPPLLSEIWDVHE
Glucocorticoid receptor (Homo sapiens), sequence (P04150 whole entry, looked up): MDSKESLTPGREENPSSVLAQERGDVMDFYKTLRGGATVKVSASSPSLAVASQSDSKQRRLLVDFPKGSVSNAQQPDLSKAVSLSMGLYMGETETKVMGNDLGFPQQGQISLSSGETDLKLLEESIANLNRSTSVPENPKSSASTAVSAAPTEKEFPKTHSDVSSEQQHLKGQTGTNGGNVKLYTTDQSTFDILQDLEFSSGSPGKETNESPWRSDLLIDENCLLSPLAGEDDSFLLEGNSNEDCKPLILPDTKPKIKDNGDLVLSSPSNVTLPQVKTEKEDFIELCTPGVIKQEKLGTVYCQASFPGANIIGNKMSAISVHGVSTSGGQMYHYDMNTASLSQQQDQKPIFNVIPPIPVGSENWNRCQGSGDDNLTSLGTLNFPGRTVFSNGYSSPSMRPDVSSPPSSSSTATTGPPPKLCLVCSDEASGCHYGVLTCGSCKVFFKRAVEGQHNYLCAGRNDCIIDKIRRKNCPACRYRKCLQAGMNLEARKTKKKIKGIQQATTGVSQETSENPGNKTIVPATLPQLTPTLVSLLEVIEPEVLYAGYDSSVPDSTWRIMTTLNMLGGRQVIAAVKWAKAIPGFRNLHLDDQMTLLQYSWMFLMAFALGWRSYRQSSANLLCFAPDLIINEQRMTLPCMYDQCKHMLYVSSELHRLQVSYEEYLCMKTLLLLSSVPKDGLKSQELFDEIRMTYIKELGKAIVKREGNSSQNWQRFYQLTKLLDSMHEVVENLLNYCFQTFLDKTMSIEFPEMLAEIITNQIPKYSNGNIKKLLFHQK

On to `NC(N)=O`, for which the result in assay [1], in assay [2], in assay [3], in assay [4], in assay [5] and in assay [6] was inactive. The result in assay [7], in assay [8], in assay [9], in assay [10] and in assay [11] was inactive.
As usually defined, the AC50 is the midpoint of the concentration-response curve, whichever way the signal moves. As to `CC(C)C(=O)Nc1ccc([N+](=O)[O-])c(C(F)(F)F)c1`, the result in [1], in assay [2], in [12], in assay [4], in [13] and in assay [14] was inactive. Further, the call in assay [6], in assay [15], in assay [9], in assay [10] and in [11] was inactive. Besides, the AC50 was 27 µM (active) in assay [3] and 43.5 µM (active) in assay [8].
For the compound `COS(C)(=O)=O`, the compound was called inactive in assay [1], in assay [2], in assay [16], in assay [3], in assay [5] and in [14]. The compound was classed as inactive in [6], in [15], in assay [9], in assay [10] and in assay [11].
`Cn1cc[nH]c1=S`: the outcome in [1], in assay [2], in assay [16], in assay [3], in assay [5] and in [15] was inactive. The result in assay [7], in assay [8], in assay [9], in [10] and in [11] was inactive.
For the compound `CCCCN1C(=O)[C@@H]([C@H](O)C2CCCCC2)NC(=O)C12CCN(Cc1ccc(Oc3ccc(C(=O)O)cc3)cc1)CC2`, in assay [1], the AC50 was 21.9 µM (active). The compound was classed as inactive in assay [2], in assay [12], in assay [3], in [5], in [15] and in assay [7]. The call in assay [9], in assay [10] and in assay [11] was inactive.
For `c1ccc(C(O[C@@H]2CCCN(CCc3ccc4c(c3)OCO4)C2)c2ccccc2)cc1`, the call in assay [1], in assay [2], in [17], in [6], in assay [15] and in assay [7] was inactive. In addition, the call in assay [8], in assay [9], in assay [10] and in assay [11] was inactive. The AC50 was 1.76 µM (active) in [12] and 20.9 µM (active) in assay [3].

Source of the values: PubChem BioAssay (EPA / NIEHS).
